Active and inactive are the calls of the source. Rule for the calls: active = hit-call score of the fitted dose curve at least 0.9, where 1 is the maximum; inactive = score below 0.9.
Assay: CEETOX_H295R_CORTIC: CeeTox H295R High-throughput Steroidogenesis Assay for Corticosterone (CORTIC) (AID 2283437);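 note: corticosterone secreted into medium quantified by mass spectrometry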
Settings: actives raise or lower the signal
Protocol: CEETOX_H295R is a cell-based, multiplexed-readout assay that uses H295R, a human adrenal gland cell line, with measurements taken at 48 hours after chemical dosing in a 96-well plate.CEETOX_H295R_CORTIC is one of 23 assay component(s) measured or calculated from the CEETOX_H295R assay. It is designed to make measurements of hormone induction, a form of inducible reporter, as detected with absorbance signals by HPLC-MS-MS technology.Data from the assay component CEETOX_H295R_CORTIC was analyzed into 1 assay endpoint. This assay endpoint, CEETOX_H295R_CORTIC, was analyzed with bidirectional fitting relative to DMSO as the negative control and baseline of activity. Using a type of inducible reporter, gain or loss-of-signal activity using HPLC-MS-MS was used to understand synthesis of Corticosterone in H295R cell line at 48hr of chemical exposure. To generalize the intended target to other relatable targets, this assay endpoint is annotated to the steroid hormone intended target family, where the subfamily is glucocorticoids.
Cell culture and media preparation procedures were conducted in accordance with OECD Test No. 456 guidelines, with minor modifications. H295R cells (ATCC CRL-2128) were expanded for 5 passages and frozen in batches in liquid nitrogen. Prior to the steroidogenesis assay, H295R cells were thawed and passed at least 4 times. The maximum passage was 10. Cells were maintained in a 1:1 mixture of DMEM/F12 supplemented with 5ml/L ITS+ Premix (BD Bioscience) and 12.5 ml/L Nu-Serum (BD Bioscience). After seeding cells into 96-well plates at 50-60% confluency, cells were allowed to adhere overnight. Prior to chemical testing, culture medium was replaced with 175 uL medium containing 10 uM forskolin to stimulate steroidogenesis for 48 hours. Following prestimulation, forskolin medium was replaced with medium containing test chemical solubilized in DMSO (ensuring a final concentration of 0.1% DMSO). Test chemicals were incubated for 48 hours, then the medium was removed and split into 2 vials containing approximately 75uL each, and stored at -80 C prior to hormone analysis. For steroid quantification, media samples were shipped to OpAns, LLC (Durham, NC) on dry ice, and samples were thawed to room temperature prior to liquid-liquid extraction. Steroid hormones were extracted from media samples using methyl tertbutyl ether (MTBE). An extra derivatization with dansyl chloride was included for estrogen (estrone and estradiol) detection only. Steroid hormones were separated by HPLC, eluted using a reverse phase C18 gradient with electrospray positive ionization, followed by quantification by tandem mass spectrometry (MS/MS). Data were acquired on a MassHunter Workstation Acquisition version B03.01 (Agilent Technologies, Inc.) and processed using MassHunter Quantitative Analysis for QQQ. Accuracy was determined for each hormone analyte from 3 standards to determine upper and lower limits of quantification (ULOQ and LLOQ, respectively) using a 7-point standard curve. Precision and accuracy of the extraction and quantification methods were calculated as the percent relative standard deviation (%RSD) of the spiked standards and percent spiked standard recovered, respectively. […] Test medium was removed following chemical exposure, and cell viability was evaluated in the same wells by MTT. MTT procedures were as follows: after removal of test medium, 500 uL of 0.5 mg/ml of 3-[4,5-dimethylthiazol-2-y]2,5-diphenyltetrazoliumbromide solution was added to the cells. Following a 4-hour incubation at 37 C and 5% CO2 to allow formazan-crystal formation, the MTT solution was removed and blue formazan salt crystals were solubilized using 500uL anhydrous isopropanol with shaking for 20 minutes. Absorbance was read at 570 and 650nm using a Packard Fusion microplate reader. Background correction of absorbance units was used to determine percent change relative to controls. […]
In the case of `COc1cccc([C@H](O)C2CCN(CCc3ccc(F)cc3)CC2)c1OC`, the AC50 is reported as 1.22 µM (active). For `NC(=O)c1nc(-c2cccc(-c3cc(F)ccc3OCC(F)(F)C(F)(F)F)c2)n[nH]1`, the outcome was “inactive”. In the case of `CC(C)(c1cc(Br)c(O)c(Br)c1)c1cc(Br)c(O)c(Br)c1`, the outcome is reported as “inactive”. For `O=C1CCC(C2CCCCC2)CC1`, the outcome was “inactive”. With `O=C(O)Cn1c(=O)n(Cc2ccc(Br)cc2F)c(=O)c2ccc(Cl)cc21` the outcome was “inactive”. With `CCCCCCCC[Si](OCC)(OCC)OCC` the outcome was “inactive”. For `O=c1c(-c2ccc(O)cc2)coc2cc(O)cc(O)c12`, the outcome was “inactive”. In the case of `CCCCCCCCN(C)CCCCCCCC`, the outcome is reported as “inactive”. For `Cc1ccc2oc(CN(Cc3ccccc3)C(=O)Nc3c(F)cc(F)cc3F)c(-c3ccc(Cl)cc3)c2c1`, the outcome was “inactive”. For `OC12N=C(c3ccccc3)SC1Cc1cc(Cl)ccc12` (stereo not drawn), the AC50 was 17.7 µM (active). With `CCCCCCCCCCCC[N+](C)(C)C` the outcome was “inactive”. For `Clc1ccccc1C(c1ccccc1)(c1ccccc1)n1ccnc1`, the AC50 was 0.00195 µM (active). For `Cc1oc2c(NC(=O)c3c(Cl)cccc3Cl)cccc2c1C(C)(C)O`, the outcome was “inactive”. In the case of `Cc1cc2c(cc1C(F)(F)F)N(C(=O)Nc1ccc(Oc3cccnc3C)nc1)CC2`, the outcome is reported as “inactive”. For `CC(C)(C)c1cc(/C=C2\SC(N)=NC2=O)cc(C(C)(C)C)c1O`, the AC50 was 0.754 µM (active). In the case of `Oc1ccc2ccccc2c1`, the outcome is reported as “inactive”. With `CC(=O)N1CCN(c2ccc(OC[C@H]3CO[C@](Cn4ccnc4)(c4ccc(Cl)cc4Cl)O3)cc2)CC1` the AC50 was 1.77 µM (active). With `Cc1c2ccccc2c(C)c2c1ccc1ccccc12` the outcome was “inactive”. In the case of `O=C(Nc1ccc(Cl)cc1)Nc1ccc(Cl)c(Cl)c1`, the outcome is reported as “inactive”. With `CN1C(=O)N(c2ccccc2Br)Cc2cnc(Nc3ccc4c(c3)OCC(CO)O4)nc21` (stereo not drawn) the outcome was “inactive”. With `CCCCOC(=O)c1ccc(O)cc1` the outcome was “inactive”. In the case of `Clc1cc(Cl)c2c(c1)N=C1CCCCCN1C2`, the outcome is reported as “inactive”. In the case of `C[C@]12CC[C@@H]3c4ccc(O)cc4CC[C@H]3[C@@H]1CC[C@H]2O`, the AC50 is reported as 2.13 µM (active).
